Values joined by “and” are separate entries in the source; they are usually repeats but may differ in a detail not shown here. Identical values can stand only once. Results filed as inconclusive are left out. Where a structure was tested more than once in an assay, its records may differ in their call. Active and inactive are the calls of the source. The call rests on the fitted dose curve; in most records, active means well fitted cell-killing curve with a large enough effect in the repeat runs; inconclusive means weak or mixed curves, or effect the other way; inactive means flat fitted curve, though single readings scatter.
Assay: qHTS RealTime-Glo MT Cell Viability Assay in HepG2 cells - 40 hour (AID 1224870); further: nearly all actives have a fitted effect of over 50% in size
Conditions: RealTime-Glo luminescence; series mostly up to 76.8 µM; activity change, negative = cytotoxic: at the top concentration
Source text: National Center for Advancing Translational Sciences [NCATS]
NIH Chemical Genomics Center [NCGC]
U.S. Environmental Protection Agency [EPA]
National Institutes of Environmental Health Sciences [NIEHS]
National Toxicology Program [NTP]
U.S. Food and Drug Administration [FDA]
Measure of cell viability is critical in the cell-base assay. Analysis of cell viability is necessary for the characterization of cell responses to cytotoxic drugs and environmental stress. A RealTime-Glo MT Cell Viability Assay to monitor cell viability in real time of continues cell culture during 40 hours of compound treatment was used to screen Tox21 10K library compounds in HepG2 cells. The RealTime-Glo MT Cell Viability Assay is a nonlytic, homogeneous, bioluminescent method to measure cell viability in real time using a simple, plate-based method. The assay involves adding NanoLuc luciferase and a cell-permeant prosubstrate to cells in culture. Viable cells reduce the proprietary prosubstrate to generate a substrate for NanoLuc luciferase. This substrate diffuses from cells into the surrounding culture medium, where it is rapidly used by the NanoLuc Enzyme to produce a luminescent signal. The signal correlates with the number of viable cells, making the assay well suited for cytotoxicity studies.
Tox21 Assay Protocol Summary:
The mixture of HepG2 cell suspension and reagents were dispensed at 600cells/6 ul/well in 1536-well tissue culture treated black solid bottom plates using a Multidrop dispenser. After the assay plates were incubated at a 37 C/5% CO2 incubator for 5 hours, 23 nL of compounds dissolved in DMSO, positive and negative controls was transferred to the assay plate by a pintool work station. The plates were incubated at 37 C for 40 hours. The luminescence intensity were measured at 0h, 8h, 16h, 24h, 32h and 40h time points using ViewLux plate reader during compound treatment.
On the % scale 0 is the no-effect control and ±100 the full control effect; potency means the concentration at half of the fitted maximal effect.

Row | Structure (SMILES) | Potency | activity change, negative = cytotoxic
1 | CCN(CC)C(=S)[S-].CCN(CC)C(=S)[S-].[Zn+2] | 10.9 µM (active) | 
2 | Nc1c(Oc2ccccc2)cc(O)c2c1C(=O)c1ccccc1C2=O |  | 3.58% [at 35.3 µM] (inactive)
3 | Brc1c(Br)c(Br)c(Oc2c(Br)c(Br)c(Br)c(Br)c2Br)c(Br)c1Br |  | -6.21% [at 15.8 µM] (inactive)
4 | CC(=O)[O-].[Tl+] |  | -4.17% (inactive)
5 | Nc1ccc(Cc2ccc(N)c(Cl)c2)cc1Cl |  | 1.96% (inactive)
6 | CCCCN(CCCC)C(=S)[S-].CCCCN(CCCC)C(=S)[S-].[Zn+2] | 24.5 µM (active) | 
7 | COc1ccc(N)cc1N | inactive | 
8 | COC(=O)N(C(=O)N1COC2(C(=O)OC)Cc3cc(Cl)ccc3C2=N1)c1ccc(OC(F)(F)F)cc1 (stereo not given) |  | 4.95% [at 35.3 µM] (inactive)
9 | CN(C)CCc1c[nH]c2cccc(O)c12 |  | -10.3% (inactive)
10 | O=[N+]([O-])c1cc(Cl)ccc1Cl |  | 28.3% (inactive)
11 | C[C@]12CC[C@@H]3c4ccc(OC(=O)N(CCCl)CCCl)cc4CC[C@H]3[C@@H]1CC[C@@H]2O |  | -0.123% [at 35.3 µM] (inactive)
12 | CC(=O)C(Cl)(Cl)Cl |  | -19.5% (inactive)
13 | FC(F)(F)c1cccc(C2=CCN(CCc3ccc4ccccc4c3)CC2)c1 |  | 2.38% [at 35.3 µM] (inactive)
14 | CSCCCN=C=S |  | 0.905% (inactive)
15 | CCC[CH2][Sn]([CH2]CCC)([CH2]CCC)[O]C(=O)c1ccccc1 | 0.389 µM (active) | 
16 | CCS(=O)(=O)c1cccnc1S(=O)(=O)NC(=O)Nc1nc(OC)cc(OC)n1 |  | -0.21% (inactive)
17 | CC1(C)CN=C(NN=C(/C=C/c2ccc(C(F)(F)F)cc2)/C=C/c2ccc(C(F)(F)F)cc2)NC1 | 15.5 µM (active) | 
18 | COC[C@H](C)N(C(=O)CCl)c1c(C)csc1C |  | -9.51% (inactive)
19 | CCC(C)c1cc(C(C)(C)C)cc(-n2nc3ccccc3n2)c1O (stereo not given) |  | -1.83% [at 35.3 µM] (inactive)
20 | COc1ccc(/C(=C/C(=O)N2CCOCC2)c2ccc(Cl)cc2)cc1OC |  | -7.49% (inactive)

Row | Structure (SMILES) | Potency | activity change, negative = cytotoxic
21 | Oc1cccc(-c2ccccc2)c1 |  | 0.958% (inactive)
22 | CCCN(CCC)CCc1c[nH]c2ccccc12 |  | -9.97% (inactive)
23 | CCOP(=O)(NC(C)C)Oc1ccc(SC)c(C)c1 (stereo not given) |  | -6.84% (inactive)
24 | Cc1c(Cl)c(=O)oc2cc(OP(=O)(OCCCl)OCCCl)ccc12 |  | -9.94% [at 35.3 µM] (inactive)
25 | Cc1cc(SCc2sc(-c3ccc(C(F)(F)F)c(F)c3)nc2C)ccc1OCC(=O)O |  | -13.5% (inactive)
26 | CC(C)CCCCCOC(=O)c1ccccc1C(=O)OCCCCCC(C)C |  | -13.3% (inactive)
27 | NNC(=O)c1ccccc1 |  | -3.48% (inactive)
28 | CC(=O)OC1(c2ccccc2)CCN(CCc2ccccc2)CC1 |  | -14.9% (inactive)
29 | O=c1[nH]c2ccccc2n1CCCN1CCC(n2c(=O)[nH]c3cc(Cl)ccc32)CC1 |  | -5.19% [at 35.3 µM] (inactive)
30 | [Cl][Sn]([c]1ccccc1)([c]1ccccc1)[c]1ccccc1 | 2.61 µM (active) | 
31 | Nc1ccc([N+](=O)[O-])cc1Cl |  | -0.738% (inactive)
32 | O=c1[nH]c2ccccc2n1C1CCN(CCCC(c2ccc(F)cc2)c2ccc(F)cc2)CC1 | 30.9 µM (active) and inactive | 
33 | CCOC(=O)OC1=C(c2cc(C)ccc2C)C(=O)NC12CCC(OC)CC2 (stereo not given) |  | -9.67% (inactive)
34 | Cc1cccc(OP(=O)(Oc2cccc(C)c2)Oc2cccc(C)c2)c1 |  | 12.5% (inactive)
35 | N#CCc1ccc(Cl)cc1 |  | 10.4% (inactive)
36 | O=[N+]([O-])c1cc(C(F)(F)F)c(Cl)c([N+](=O)[O-])c1Cl | 13.8 µM (active) | 
37 | CCOP(=S)(OCC)SCCS(=O)(=O)CC |  | -1.16% (inactive)
38 | CC(C)CC(C)N (stereo not given) |  | 1.72% (inactive)
39 | N#CSCSC#N | 50.1 µM (active) and 21.7 µM (active) | 
40 | O=C(O)C1C2CCC(O2)C1C(=O)O (stereo not given) | inactive | 

— PubChem BioAssay (Tox21)
